Where “and” joins values, the source holds several entries; their conditions need not be identical. Equal values may be shown once. The campaign covered roughly 410,000 compounds. About 18,000 (4.4%) were called active. About 7% were inconclusive and are not listed. No stated cut-off is given here; in the data, active means activity change below about -60%; inconclusive means no clear call, values can overlap the other calls; inactive means above about -39%. The sample as a whole holds a higher share of actives than the screen did.
Assay: qHTS Assay for inhibitors of the human cytomegalovirus (HCMV)
Settings: HFF cells, HCMV-luciferase reporter, 72 h; at 57.5 µM; stronger effect = lower value
In short: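 Two-dose cell screen: HFF monolayers treated with compounds and infected with luciferase-expressing HCMV at 1 PFU/cell, 72 h at 37C, then lysed for luciferase measurement.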
On the % scale 0 is the no-effect control and ±100 the full control effect.

SMILES | activity change, negative = inhibition
Cc1cc(NC(=O)C2CCC(CNS(=O)(=O)c3ccc(Br)s3)CC2)ccc1Br (configuration not stated) | -4.58% (inactive)
CCOC(=O)C1CCCN(C(=O)c2ccc(N(C)C)cc2)CC1 (configuration not stated) | 14.9% (inactive)
COC(=O)[C@@H]1[C@@H](CO)[C@@H]2Cn3c(ccc(Br)c3=O)[C@H]1N2C(=O)c1cnccn1 | 13.3% (inactive)
COc1cccc(NC(=O)N2CCC(NC(=O)C(Cc3cccc(C)c3)NC(C)=O)CC2)c1 (configuration not stated) | -66.8% (active)
COc1ccc(CNC(=O)Cc2coc3ccc(C(C)C)cc23)cc1 | -6.28% (inactive)
CCOc1ccc2oc(C(=O)N(CC)CC(=O)Nc3ccc(NC(C)=O)cc3)c(C)c2c1 | -18.7% (inactive)
COc1cn(CC(=O)Nc2cccc(C)c2C)c(CN2CCCCC2)cc1=O | 6.56% (inactive)
Brc1ccc2ncnc(NCc3cccnc3)c2c1 | -65.9% (active)
COc1ccc(N2C(=O)CSC23C(=O)N(Cc2cccc(F)c2)c2ccccc23)cc1Cl (configuration not stated) | -38.5% (inactive)
Cc1cccc(N2CCN(C(=O)c3cnc(N4CCCC4)nc3C)CC2)c1C | -23.5% (inactive)
COc1ccc(CC(=O)Nc2nnc3n2CCS3)cc1OC | 1.77% (inactive)
COc1ccc(OCCCn2c(C3CC(=O)N(c4ccc(F)cc4)C3)nc3ccccc32)cc1 (configuration not stated) | -13% (inactive)
COc1ccc(C(=O)c2oc3ccccc3c2NC(=O)COc2cccc(C)c2)cc1 | 9.86% (inactive)
Cc1ccsc1C(=O)NNC(=O)COc1ccc(Br)cc1 | -16.1% (inactive)
CCCCN(C)CCCNC(=O)CN1N=C(c2ccc(OC)cc2)CCC1=O | -26.4% (inactive)
CCNC(=O)C1(C)CCCN1C(=O)c1ccc(N(C)C)cc1 (configuration not stated) | -8.81% (inactive)
CCC(C(=O)Nc1cc(OC)ccc1OC)n1c(=O)c(C(F)(F)F)nc2ccccc21 (configuration not stated) | -4.66% (inactive)
CC(/C=C/c1ccccc1)=N\NC(=O)C1CC1(C)c1ccccc1 (configuration not stated) | -62.3% (active)
COc1ccccc1NC(=O)Cn1cnc2ccc(S(=O)(=O)N3CCC(C)CC3)cc2c1=O | -5.25% (inactive)
Cc1ccccc1NC(=O)c1ccc(COc2ccc3c(C)cc(=O)oc3c2)cc1 | 10.2% (inactive)
CCOc1ccc(/C=C(\C#N)c2nc3ccccc3c(=O)[nH]2)cc1OC | 18% (inactive)
Cc1ccccc1NC(=O)Cn1c(=O)n(CCCCC(=O)NCc2ccccc2Cl)c(=O)c2ccccc21 | 0.203% (inactive)

SMILES | activity change, negative = inhibition
CCOc1ccc(CCNC(=O)Cn2nc(CC)n3c(cc4sc(CC)cc43)c2=O)cc1OCC | -8.37% (inactive)
CCOc1ccccc1NC(=O)C1CCCN(S(=O)(=O)c2ccccc2)C1 (configuration not stated) | -62% (active)
CCOC(=O)/C=C/C(=O)OCC(=O)NC(c1ccccc1)c1ccccc1 | -66.5% (active)
CSc1nc(-c2ccc(F)cc2)nc2c1Cc1c(CO)cnc(C)c1O2 | 4.76% (inactive)
O=C(CSc1cccc[n+]1[O-])c1ccc(-c2ccccc2)cc1 | -97.9% (active)
COC(=O)[C@@]1(C#N)CC(=O)N([C@@H](C)c2ccccc2)[C@H]1c1ccccc1 | -35.4% (inactive)
CCCCc1nnc(NC(=O)CSc2nc(N)cc(=O)[nH]2)s1 | -10.9% (inactive)
COc1ccc(NC(=O)CCCN2C(=O)C(c3ccccc3)Oc3cccnc32)cc1 (configuration not stated) | 37.1% (inactive)
O=C(CN1CCN(C(=S)NC2CCCC2)CC1)Nc1ccc(Oc2ccccc2)cc1 | -79.5% (active)
CCOc1ccc(C(=O)NCC(=O)N2CCCCCCC2)cc1OCC | -11.3% (inactive)
Cc1cccc(NC(=O)CSc2ncc(-c3ccccc3)[nH]2)c1C | 45.4% (inactive)
CCOc1ccccc1CNC(=O)c1cnc2c(-c3ccc(OCC)c(OCC)c3)c(C)nn2c1C | -3.31% (inactive)
CCOc1ccc(N(C)S(=O)(=O)c2cc(-c3cnc(C)o3)ccc2OC)cc1 | -20.5% (inactive)
CC(=O)c1ccc(NC(=O)CSc2nc(-c3ccccc3F)nc3c2c(=O)n(C)c(=O)n3C)cc1 | 0.932% (inactive)
COc1cccc(CNC(=O)Cn2ncn3c(cc4ccccc43)c2=O)c1 | 44.2% (inactive)
Brc1cccc(-c2nnn3c2nc(NC2CCCCC2)c2ccccc23)c1 | 34.7% (inactive)
Cc1ccc(C(=O)OCC(=O)Nc2ccc(Cl)cn2)cc1S(=O)(=O)N1CCOCC1 | -11.7% (inactive)
Cc1cc(Br)ccc1NC(=O)Cn1cnc2sc(C)c(S(=O)(=O)N3CCN(C)CC3)c2c1=O | 0.161% (inactive)
COc1ccc(CCN2CC(C(=O)OCC(=O)NCc3ccccc3Cl)CC2=O)cc1OC (configuration not stated) | 16.6% (inactive)
COc1ccc(NC(=O)C2Cc3c(-c4cccc(NC(C)=O)c4)ccnc3O2)cc1OC (configuration not stated) | -67.8% (active)
CCC(C)CN1CCC(CO)(Cc2ccccc2Cl)CC1 (configuration not stated) | -7.29% (inactive)
COCCNC(=O)c1cc(-c2cccc(Cl)c2)on1 | -70.5% (active)

SMILES | activity change, negative = inhibition
CCCN(CC(=O)Nc1ccccc1C)C(=O)c1ccc(OCC(=O)N2CCOCC2)c(OCC)c1 | 0.271% (inactive)
O=C(Nc1nnc(C2=COCCO2)o1)c1ccc([N+](=O)[O-])s1 | -20.1% (inactive)
O=C(Nc1ccc(F)cc1F)c1cnn(-c2ccc(F)cc2)c1-n1cccc1 | -4.17% (inactive)
COc1ccc(-c2nn(CC(=O)Nc3ccccc3F)c3c2cnc2ccc(F)cc23)cc1 | 39.2% (inactive)
CCCCCc1c(-c2ccc(OC)c(OC)c2)ncn1CCc1ccccc1OC | -102% (active)
Nc1nnc2c(C(F)(F)F)nc3ccccc3n12 | 1.13% (inactive)
CSc1nc(-c2ccccc2)nc(C(Cl)Cl)n1 | -99.4% (active)
COc1ccc(NC(=O)c2ccc3oc(=O)c(S(=O)(=O)c4ccc(F)cc4)cc3c2)c(OC)c1 | 10.2% (inactive)
COc1ccc(C(=O)Nc2ccc3nc(N4CCCCC4)cc(C)c3c2)cc1OC | -31.4% (inactive) and -29.2% (inactive)
O=C(NCCc1ccccc1)C(=O)NCC(c1ccco1)S(=O)(=O)c1ccccc1 (configuration not stated) | -21.8% (inactive)
COc1ccc(Cc2nnnn2CC(=O)O)cc1 | -17% (inactive)
COc1cccc(CNc2nc(NCc3ccccc3OC)nc3ccsc23)c1 | -90.2% (active)
Cc1ccccc1-n1c(C)cc(/C=N/NC(=O)c2ccc(CN3CCOCC3)cc2)c1C | -25.2% (inactive)
CCN1CCN(CCCNC(=O)c2cnn(-c3ccc(C)cc3C)c2C2CCN(C(=O)OC(C)(C)C)CC2)CC1 | -13.5% (inactive)
CN(C)CCCn1c(-c2ccc(Cl)cc2)csc1=Nc1ccccc1 | -19.8% (inactive)
COc1cccc(C(=O)N(Cc2cccc(Cl)c2)Cc2ccco2)c1 | -7.17% (inactive)
O=C(OCCN1CCOCC1)C1(c2ccccc2)CCCCC1 | -71.6% (active)
Cc1c(C(=O)NCc2ccccc2)cnn1-c1ccccc1 | -15.9% (inactive)
COC(=O)c1cccc(Cn2nnc3sc4c(c3c2=O)CCC(C(C)(C)C)C4)c1 (configuration not stated) | 27.6% (inactive)
COc1cc2c(cc1OC)C(=O)NCC(C)(C)O2 | -102% (active)
Cc1cc(C)n(CC(C)NCc2c(C(=O)N3CCOCC3)nc3c(C)cccn23)n1 (configuration not stated) | 16% (inactive)
CC(=O)c1c(C)n(S(=O)(=O)c2ccc(Cl)cc2)c2ccc(NS(=O)(=O)c3ccc(Cl)cc3)cc12 | 1.89% (inactive)

SMILES | activity change, negative = inhibition
CCOc1ccccc1C(=O)NCc1ccc2c(c1)CCN2C(=O)c1ccc(F)cc1 | -15.6% (inactive)
CCCOc1ccc(Cl)cc1Nc1nc(NCCO)nc(N2CCCC2)n1 | 14.9% (inactive)
Cc1ccnc(SCC(=O)Nc2cccc(S(=O)(=O)N3CCOCC3)c2)n1 | -25.4% (inactive)
NS(=O)(=O)c1ccc(CNC(=O)c2cc(S(=O)(=O)N3CCOCC3)ccc2N2CCCC2)cc1 | -10.4% (inactive)
Fc1ccccc1Oc1ncnc2c1oc1ccccc12 | -3.15% (inactive)
O=C1COCc2ccc(-c3cc4ccccc4o3)cc2N1CC1CC1 | -2.65% (inactive)
Cc1cc(C)cc(-n2c(SCC(=O)NCC3CCCO3)nc3c([nH]c4ccccc43)c2=O)c1 (configuration not stated) | 10.8% (inactive)
CCOC(=O)CSC1=Nc2ccccc2C2=NC(CCC(=O)NCc3ccc(F)cc3)C(=O)N12 (configuration not stated) | -5.13% (inactive)
NCCCCCC(=O)N/N=C/c1ccc2nccnc2c1 | -14.8% (inactive)
O=C(O)c1ccc2c3c(cccc13)C(=O)N(OS(=O)(=O)c1ccccc1)C2=O | -101% (active)
COCCN1C2=C(COC(C)(C)C2)C(=S)NC1c1ccccc1 (configuration not stated) | 5.54% (inactive)
CCc1ccc(N(CC)C(=O)CCn2cnc3onc(-c4ccc(F)cc4)c3c2=O)cc1 | 4.29% (inactive)
COc1ccc(S[C@]2(c3nc(C)no3)CC(=O)N(C(=O)C3CC3)[C@@H]2c2ccc(OC)cc2)cc1 | -16.8% (inactive)
CC(C)Sc1oc(-c2cccs2)nc1S(=O)(=O)c1ccc(Cl)cc1 | 0.0343% (inactive)
O=c1[nH]c(=O)n(CCc2ccc(F)cc2)c(O)c1/C=N/N1CCCCC1 | -4.21% (inactive)
CCOc1ccc(C2C3=C(CCCC3=O)N(CC(=O)O)C3=C2C(=O)CCC3)cc1 | -23.6% (inactive)
CCOC(=O)c1cnc2c(C)cc(C)cc2c1Nc1ccc(N2CCOCC2)cc1 | 6.54% (inactive)
O=C(CSc1nnnn1C1CCCC1)Nc1ccc2c(c1)OCCO2 | 15.2% (inactive)
COc1ccc(CNc2ncnc3ccccc23)cc1 | -91.4% (active)
COc1ccc(Cl)cc1NC(=O)CCS(=O)(=O)c1ccc(Br)cc1 | -65.8% (active)
CSCCC(NC(=O)c1ccco1)C(=O)Nc1cc(C)ccn1 (configuration not stated) | 47.1% (inactive)
